# Data taken from PubChem BioAssay (Tox21).
# A number with no mark means an inactive call. Results filed as inconclusive are left out. Entries that show only a call come without a potency. The source made the active and inactive calls. Unless noted, calls follow the shape of the full dose curve.
# Tests used:
# [1] = Nuclear factor erythroid 2-related factor 2/antioxidant responsive element (Nrf2/ARE) small molecule agonists: qHTS cell viability counter screen in human keratinocytes (AID 1919968; active = well fitted curve in the direction sought with a large enough effect in the repeat runs; an effect the other way counts as inactive or inconclusive; also: nearly all actives have a fitted effect of over 55% in size)
# Procedure, shortened: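 After a 5 h attachment period, ARE-reporter keratinocytes were dosed with compounds in DMSO and then cultured 23 h at 37 C. Cell viability came from CellTiter-Fluor signal read after a further 1 h.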
# [2] = Nuclear factor erythroid 2-related factor 2/antioxidant responsive element (Nrf2/ARE) small molecule agonists: luciferase reporter gene qHTS assay in human keratinocytes (AID 1919969); also: nearly all actives have a fitted effect of over 35% in size
# [3] = biological target: Gonadotropin-releasing hormone receptor (Homo sapiens) (UniProt P30968); test: Human gonadotropin-releasing hormone receptor (GnRHR) small molecule agonists, calcium flux assay in GnRHR-HEK293 cells (AID 1920063); also: nearly all actives have a fitted effect of over 35% in size
# Sequence of Gonadotropin-releasing hormone receptor (Homo sapiens) (P30968 whole entry, looked up): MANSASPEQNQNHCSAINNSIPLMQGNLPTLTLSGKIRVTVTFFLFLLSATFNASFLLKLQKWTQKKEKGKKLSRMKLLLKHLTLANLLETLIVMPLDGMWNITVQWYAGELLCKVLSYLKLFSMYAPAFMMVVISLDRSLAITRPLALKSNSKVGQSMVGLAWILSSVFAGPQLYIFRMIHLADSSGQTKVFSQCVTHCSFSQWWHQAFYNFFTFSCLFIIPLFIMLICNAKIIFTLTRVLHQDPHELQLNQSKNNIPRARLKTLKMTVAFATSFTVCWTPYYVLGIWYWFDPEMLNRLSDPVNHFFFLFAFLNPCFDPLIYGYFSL
# Procedure, shortened: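 We seeded human GnRHR-expressing HEK293 cells for 18 hours, loaded them with calcium dye for an hour at 37 C, added test compounds, and recorded fluorescence intensity kinetically for three minutes.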
# [4] = biological target: KiSS-1 receptor (Homo sapiens) (UniProt Q969F8); test: Human kisspeptin (KISS1R) small molecule agonists, calcium flux assay in KISS1R-HEK293 cells (AID 1920064; active = well fitted curve in the direction sought with a large enough effect in the repeat runs; an effect the other way counts as inactive or inconclusive)
# Sequence of KiSS-1 receptor (Homo sapiens) (Q969F8 whole entry, looked up): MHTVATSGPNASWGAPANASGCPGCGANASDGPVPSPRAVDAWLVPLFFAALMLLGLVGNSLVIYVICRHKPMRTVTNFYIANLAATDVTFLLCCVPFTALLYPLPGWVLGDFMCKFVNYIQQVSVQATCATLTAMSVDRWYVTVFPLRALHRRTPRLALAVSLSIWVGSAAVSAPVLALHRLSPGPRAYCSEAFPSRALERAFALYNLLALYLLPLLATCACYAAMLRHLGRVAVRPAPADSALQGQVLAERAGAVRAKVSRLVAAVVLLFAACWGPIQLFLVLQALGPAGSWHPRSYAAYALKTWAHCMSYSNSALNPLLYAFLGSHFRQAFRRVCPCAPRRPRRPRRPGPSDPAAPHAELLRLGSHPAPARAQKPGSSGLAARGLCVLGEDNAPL
# Procedure, shortened: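 Kinetic calcium assay, 1 s sampling over 3 min at Ex/Em 480/540, in HEK293 cells engineered with human KISS1R; compounds delivered in DMSO after 1 h dye loading.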
# [5] = G protein-coupled receptor (GPCR) small molecule agonists, calcium flux assay: HEK293 wild type cell line counter screen (AID 1920065)
# Procedure, shortened: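 Calcium-sensitive dye, loaded 1 h at 37 C into cells cultured 18 h, reports compound-evoked calcium release as fluorescence (Ex/Em 480/540), measured over 3 min. Agonist mode; 15-point titrations, triplicate.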
# [6] = p53 small molecule agonists, cell-based qHTS assay with human liver microsomes (AID 1963577);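 also: p53 response element beta-lactamase reporter cells with liver microsomes plus NADPH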
# Procedure, shortened: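 Metabolically competent format: test substances, human liver microsomes and NADPH (both 0.5 mg/mL final) incubated with p53RE-bla cells 16 h at 37 C. Beta-lactamase reporter signal then quantified by fluorescence.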
# [7] = p53 small molecule agonists, cell-based qHTS assay with rat liver microsomes (AID 1963578)
# Procedure, shortened: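 Each plate received p53RE-bla cells, then compound, then rat liver microsomes and NADPH (both 0.5 mg/mL final). Plates were held 16 h at 37 C, and beta-lactamase activity was detected with LiveBLAzer over 2 h.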
# [8] = p53 small molecule agonists, cell-based qHTS assay with human liver microsomes: qHTS cell viability counter screen (AID 1963579); also: nearly all actives have a fitted effect of over 45% in size
# Procedure, shortened: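 Tox21 library compounds, delivered from DMSO stocks, were tested on p53RE-bla cells together with 0.5 mg/mL human liver microsomes and 0.5 mg/mL NADPH (final) over 16 h at 37 C; CellTiter-Glo luminescence served as the cytotoxicity measure.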
# [9] = p53 small molecule agonists, cell-based qHTS assay with rat liver microsomes: qHTS cell viability counter screen (AID 1963580); also: nearly all actives have a fitted effect of over 45% in size
# Procedure, shortened: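 Intracellular ATP, by CellTiter-Glo luminescence, defines viability. HCT-116 p53RE-bla cells, 4,000 per well, were compound-treated in the presence of rat liver microsomes and NADPH for 16 h at 37 C.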
# [10] = p53 small molecule agonists, cell-based qHTS assay: qHTS cell viability counter screen (AID 1963581); also: nearly all actives have a fitted effect of over 45% in size
# Procedure, shortened: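 Following 5 h attachment, HCT-116 p53RE-bla cells took up compound for 16 h at 37 C; the reporter was read with B/G FRET substrate (2 h RT), and viability then via CellTiter-Glo ATP luminescence.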
# [11] = p53 small molecule agonists, cell-based qHTS assay (AID 1963582; active = well fitted activation curve with a large enough effect in the signal ratio in the repeat runs, not every such curve was filed as active; the % refers to the signal ratio; also: potency is read from the fitted curve at half-maximal effect)
# Procedure, shortened: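 In this cell-based concentration-response screen, a p53 response element drives beta-lactamase; cells received DMSO-borne compounds after 5 h culture and were incubated a further 16 h before FRET substrate development.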
# [12] = cAMP Responsive Elements (CRE) small molecule agonists, cell-based qHTS assay (AID 1963590)
# Procedure, shortened: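 A CRE-responsive beta-lactamase reporter in HEK 293T cells was used. Treatment ran 3 h at 37 C; detection used LiveBLAzer B/G FRET substrate for 2 h at room temperature.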
# [13] = cAMP Responsive Elements (CRE) small molecule antagonists, cell-based qHTS assay (AID 1963591; active = well fitted inhibition curve with a large enough effect in the signal ratio in the repeat runs, not every such curve was filed as active; the % refers to the signal ratio)
# Procedure, shortened: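 HEK293T cells carrying a CRE-driven beta-lactamase reporter receive compound and NKH477 (0.25 uM final) for 3 h. Fluorescence from LiveBLAzer B/G FRET substrate is read after 2 h at room temperature.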
# [14] = biological target: Beta-2 adrenergic receptor (Homo sapiens) (UniProt P07550); test: Adrenergic beta2 receptor (ADRB2) small molecule antagonists, cell-based qHTS assay (AID 1963592); also: series mostly up to about 92 µM; nearly all actives have a fitted effect of over 50% in size
# Sequence of Beta-2 adrenergic receptor (Homo sapiens) (P07550 whole entry, looked up): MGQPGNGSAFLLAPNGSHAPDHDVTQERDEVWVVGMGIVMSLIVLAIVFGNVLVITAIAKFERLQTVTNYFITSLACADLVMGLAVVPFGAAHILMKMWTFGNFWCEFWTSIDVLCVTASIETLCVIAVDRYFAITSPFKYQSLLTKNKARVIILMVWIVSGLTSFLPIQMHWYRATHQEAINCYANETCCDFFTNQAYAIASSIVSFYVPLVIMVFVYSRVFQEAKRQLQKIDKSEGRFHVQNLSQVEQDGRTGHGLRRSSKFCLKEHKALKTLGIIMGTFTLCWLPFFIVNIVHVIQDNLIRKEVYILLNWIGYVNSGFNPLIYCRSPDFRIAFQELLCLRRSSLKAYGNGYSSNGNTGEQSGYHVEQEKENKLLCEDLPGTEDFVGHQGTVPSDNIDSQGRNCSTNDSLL
# Procedure, shortened: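 Cells (CHO, stable ADRB2 overexpression) incubated 18-20hr at 37C; compounds added from DMSO; agonist mix (1nM isoproterenol, 100uM IBMX, 25uM Ro-20-1724) added; 0.5hr RT; d2-cAMP and anti-cAMP-cryptate added; 1hr RT; 665/615 nm read.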
# [15] = biological target: Beta-2 adrenergic receptor (Homo sapiens) (UniProt P07550); test: Adrenergic beta2 receptor (ADRB2) small molecule agonists, cell-based qHTS assay (AID 1963593);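 also: CHO cells stably overexpressing human ADRB2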
# Procedure, shortened: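 CHO cells stably over-expressing ADRB2 were plated overnight at 37C, then dosed with compounds plus a stimulation mix containing 100uM IBMX and 25uM Ro-20-1724 for 0.5hr at room temperature. cAMP was measured by HTRF competition, 1hr.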
# [16] = biological target: D(2) dopamine receptor (Homo sapiens) (UniProt P14416); test: Dopamine D2 receptor (DRD2) small molecule agonists, cell-based qHTS assay (AID 1963594); also: nearly all actives have a fitted effect of over 35% in size
# Sequence of D(2) dopamine receptor (Homo sapiens) (P14416 whole entry, looked up): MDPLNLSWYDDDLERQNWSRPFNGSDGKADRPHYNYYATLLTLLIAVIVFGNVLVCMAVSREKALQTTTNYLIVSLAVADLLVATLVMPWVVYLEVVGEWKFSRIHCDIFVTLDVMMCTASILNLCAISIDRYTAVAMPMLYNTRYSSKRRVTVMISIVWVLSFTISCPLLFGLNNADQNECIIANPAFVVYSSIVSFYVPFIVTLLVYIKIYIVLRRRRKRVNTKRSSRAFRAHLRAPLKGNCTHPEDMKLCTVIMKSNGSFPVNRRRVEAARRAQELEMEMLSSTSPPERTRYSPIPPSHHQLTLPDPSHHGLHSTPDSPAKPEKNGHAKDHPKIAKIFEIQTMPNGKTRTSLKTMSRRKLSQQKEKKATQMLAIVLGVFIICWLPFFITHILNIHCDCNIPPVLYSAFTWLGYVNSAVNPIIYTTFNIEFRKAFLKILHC
# Procedure, shortened: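 cAMP accumulation in DRD2-HEK293 cells measured by HTRF after 1 h detection; compounds added 10 min before NKH477 (200nM […]) forskolin-analogue stimulation, 30 min at room temperature, with Ro20-1724 present at 0.1 mM final.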
# [17] = biological target: D(2) dopamine receptor (Homo sapiens) (UniProt P14416); test: Dopamine D2 receptor (DRD2) small molecule antagonists, cell-based qHTS assay (AID 1963595; active = well fitted inhibition curve with a large enough effect in the signal ratio in the repeat runs, with a control signal flat; the % refers to the signal ratio)
# Procedure, shortened: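 In this cell-based antagonist screen, compounds act for 10 min at room temperature before a 30 min challenge with 12 nM quinpirole and 200 nM NKH477. cAMP is quantified by HTRF competition in DRD2-HEK293 cells containing 0.1 mM Ro20-1724.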
# [18] = biological target: Muscarinic acetylcholine receptor M1 (Homo sapiens) (UniProt P11229); test: Cholinergic receptor muscarinic 1 (CHRM1) small molecule antagonists, cell-based qHTS assay (AID 1963588); also: nearly all actives have a fitted effect of over 40% in size
# Sequence of Muscarinic acetylcholine receptor M1 (Homo sapiens) (P11229 whole entry, looked up): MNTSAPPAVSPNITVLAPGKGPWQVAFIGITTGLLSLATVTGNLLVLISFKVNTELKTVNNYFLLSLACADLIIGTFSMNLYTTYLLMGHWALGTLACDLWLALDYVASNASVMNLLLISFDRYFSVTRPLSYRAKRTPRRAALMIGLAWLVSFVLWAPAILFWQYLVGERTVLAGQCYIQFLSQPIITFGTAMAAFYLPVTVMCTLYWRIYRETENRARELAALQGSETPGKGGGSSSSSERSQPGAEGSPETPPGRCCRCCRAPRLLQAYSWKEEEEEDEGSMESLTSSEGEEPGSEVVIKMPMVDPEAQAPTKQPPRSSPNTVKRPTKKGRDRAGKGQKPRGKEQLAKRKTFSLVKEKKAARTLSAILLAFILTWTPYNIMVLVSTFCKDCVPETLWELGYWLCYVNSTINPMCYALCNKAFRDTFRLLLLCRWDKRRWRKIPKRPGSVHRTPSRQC
# Procedure, shortened: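 CHRM1-CHO calcium-flux assay, antagonist mode. Cells were seeded 18 h, dye-loaded 1 h at 37 C and given compound for 5 min at RT, then acetylcholine was added at 50nM. FDSS fluorescence was read 3 min; 15 concentrations, three runs.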
# [19] = biological target: Muscarinic acetylcholine receptor M1 (Homo sapiens) (UniProt P11229); test: Cholinergic receptor muscarinic 1 (CHRM1) small molecule agonists, cell-based qHTS assay (AID 1963589); also: nearly all actives have a fitted effect of over 35% in size
# Procedure, shortened: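 Measures agonist-induced intracellular calcium rise. Stable human CHRM1 CHO line, 1 h dye load at 37 C, compounds from DMSO, kinetic fluorescence read.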
structure (smiles),measurement,setting,value
CCN[C@@H]1C[C@H](N)[C@@H](OC2OC(CN)=CCC2N)[C@H](O)[C@H]1O[C@H]1OC[C@](C)(O)[C@H](NC)[C@H]1O (stereo partly specified),"activity change, negative = cytotoxicity",[1],-5.32% [at 0.349 µM]
same,"activity, positive = activation",[2],8.13% [at 0.349 µM]
same,activity change,[3],"-1.46% [at 0.217 µM, hits give high values]"
same,activation,[4],-0.712% [at 0.29 µM]
same,activation,[5],1.44% [at 0.217 µM]
same,activation,[6],2.31% [at 0.249 µM]
same,activation,[7],-0.776% [at 0.249 µM]
same,"activity change, negative = cytotoxicity",[8],1.03% [at 0.249 µM]
same,"activity change, negative = cytotoxicity",[9],-10.4% [at 0.249 µM]
same,"activity change, negative = cytotoxicity",[10],-18.4% [at 0.249 µM]
same,activation,[11],5.55% [at 0.249 µM]
same,activation,[12],-0.986% [at 0.349 µM]
same,"activity change, negative = inhibition",[13],-9.29% [at 0.349 µM]
same,"activity change, negative = inhibition",[14],-0.979% [at 0.349 µM]
same,activation,[15],7.07% [at 0.349 µM]
same,activation,[16],-8.99% [at 0.349 µM]
same,"activity change, negative = inhibition",[17],14.9% [at 0.348 µM]
CC(C)(C(=O)c1cccnc1)c1cccnc1,Potency,[1],inactive
same,Potency,[2],inactive
same,Potency,[3],inactive
same,outcome,[4],inactive
same,outcome,[5],inactive
same,Potency,[6],inactive
same,Potency,[7],inactive
same,Potency,[8],inactive
same,Potency,[9],inactive
same,Potency,[10],inactive
same,Potency,[11],inactive
same,Potency,[12],inactive
same,Potency,[13],inactive
same,Potency,[14],inactive
same,Potency,[16],inactive
same,Potency,[17],inactive
CC(C)(O)c1ccccc1CC[C@@H](SCC1(CC(=O)O)CC1)c1cccc(/C=C/c2ccc3ccc(Cl)cc3n2)c1,Potency,[1],inactive
same,Potency,[2],inactive
same,Potency,[3],inactive
same,outcome,[4],inactive
same,outcome,[5],inactive
same,Potency,[6],inactive
same,Potency,[7],inactive
same,Potency,[8],inactive
same,Potency,[9],inactive
same,Potency,[10],inactive
same,Potency,[11],inactive
same,Potency,[12],inactive
same,Potency,[13],inactive
same,Potency,[14],inactive
same,Potency,[16],inactive
COc1cccc([C@H](O)C2CCN(CCc3ccc(F)cc3)CC2)c1OC,Potency,[1],inactive
same,Potency,[2],inactive
same,Potency,[3],inactive
same,outcome,[4],inactive
same,outcome,[5],inactive
same,Potency,[6],inactive
same,Potency,[7],inactive
same,Potency,[8],inactive
same,Potency,[9],inactive
same,Potency,[10],inactive
same,Potency,[11],inactive
same,Potency,[18],inactive
same,Potency,[19],inactive
same,Potency,[12],inactive
same,Potency,[14],inactive
same,Potency,[16],inactive
same,Potency,[17],inactive
Nc1ccc(C(=O)O)c(O)c1,Potency,[1],inactive
same,Potency,[2],inactive
same,Potency,[3],inactive
same,outcome,[4],inactive
same,outcome,[5],inactive
same,Potency,[6],inactive
same,Potency,[7],inactive
same,Potency,[8],inactive
same,Potency,[9],inactive
same,Potency,[10],inactive
same,Potency,[11],inactive
same,Potency,[12],inactive
same,Potency,[13],inactive
same,Potency,[14],inactive
same,Potency,[16],inactive
same,Potency,[17],inactive
Cc1cccc(C(C)(C)C)c1O,Potency,[1],inactive
same,Potency,[2],inactive
same,Potency,[3],inactive
same,outcome,[4],inactive
same,outcome,[5],inactive
same,Potency,[6],inactive
same,Potency,[7],inactive
same,Potency,[8],inactive
same,Potency,[9],inactive
same,Potency,[10],inactive
same,Potency,[11],inactive
same,Potency,[19],inactive
same,Potency,[12],inactive
same,Potency,[13],inactive
same,Potency,[14],inactive
same,Potency,[15],inactive
same,Potency,[16],inactive
same,Potency,[17],inactive
CC(=O)OC[C@H]1O[C@@H](n2ncc(=O)[nH]c2=O)[C@H](OC(C)=O)[C@@H]1OC(C)=O,Potency,[1],inactive
same,Potency,[2],inactive
same,Potency,[3],inactive
same,outcome,[4],inactive
same,outcome,[5],inactive
same,Potency,[6],inactive
same,Potency,[7],inactive
same,Potency,[8],inactive
same,Potency,[9],inactive
same,Potency,[10],inactive
same,Potency,[11],500 nM (active)
same,Potency,[12],inactive
same,Potency,[13],inactive
same,Potency,[14],inactive
same,Potency,[15],inactive
same,Potency,[16],inactive
same,Potency,[17],inactive
